Values joined by “and” are separate entries in the source; they are usually repeats but may differ in a detail not shown here. Equal values may be shown once. Records with an inconclusive call do not appear. Entries that show only a call come without a potency. Unmarked numbers belong to inactive results. Active and inactive are the calls of the source. Calls follow the shape of the dose curve; as a rule, active = well fitted cell-killing curve with a large enough effect in the repeat runs; inconclusive = weak or mixed curves, or effect the other way; inactive = flat fitted curve, though single readings scatter.
Potency is read from the fitted curve at half-maximal effect.

This assay is described as follows: qHTS RealTime-Glo MT Cell Viability Assay in HEK293 cells - 24 hour (AID 1224886). Also: nearly all actives have a fitted effect of over 50% in size. As to activity change, negative = cytotoxicity: top concentration of the series differs between compounds. The conditions noted are these: RealTime-Glo luminescence; series mostly up to 76.8 µM. An excerpt: National Center for Advancing Translational Sciences [NCATS]
NIH Chemical Genomics Center [NCGC]
U.S. Environmental Protection Agency [EPA]
National Institutes of Environmental Health Sciences [NIEHS]
National Toxicology Program [NTP]
U.S. Food and Drug Administration [FDA]
Measure of cell viability is critical in the cell-base assay. Analysis of cell viability is necessary for the characterization of cell responses to cytotoxic drugs and environmental stress. A RealTime-Glo MT Cell Viability Assay to monitor cell viability in real time of continues cell culture during 40 hours of compound treatment was used to screen Tox21 10K library compounds in Hek293 cells. The RealTime-Glo MT Cell Viability Assay is a nonlytic, homogeneous, bioluminescent method to measure cell viability in real time using a simple, plate-based method. The assay involves adding NanoLuc luciferase and a cell-permeant prosubstrate to cells in culture. Viable cells reduce the proprietary prosubstrate to generate a substrate for NanoLuc luciferase. This substrate diffuses from cells into the surrounding culture medium, where it is rapidly used by the NanoLuc Enzyme to produce a luminescent signal. The signal correlates with the number of viable cells, making the assay well suited for cytotoxicity studies.
Tox21 Assay Protocol Summary:
The mixture of Hek293 cell suspension and reagents were dispensed at 600cells/6 ul/well in 1536-well tissue culture treated black solid bottom plates using a Multidrop dispenser. After the assay plates were incubated at a 37 C/5% CO2 incubator for 5 hours, 23 nL of compounds dissolved in DMSO, positive and negative controls was transferred to the assay plate by a pintool work station. The plates were incubated at 37 C for 40 hours. The luminescence intensity were measured at 0h, 8h, 16h, 24h, 32h and 40h time points using ViewLux plate reader during compound treatment.
In general terms: In qHTS, concentration-response curves come from the screen itself.
For `O=C(c1ccccc1)C1CCCCC1`, the Potency entry was “inactive”.
As for `CCOC(=O)Nc1ccc(NCc2ccc(F)cc2)nc1N`, the Potency entry was “inactive”.
As to `NS(=O)(=O)c1cc(C(=O)NN2C[C@H]3[C@H]4CCC(C4)[C@H]3C2)ccc1Cl`, the Potency entry is “inactive”.
Same read-out and setting: next, `CN1N=C(C(N)=O)CCC1=O`: “inactive”; `C=CCOCC(CC)(CO)COCC=C`: “inactive”; `CCC(=O)OC(C)c1ccccc1` (stereo not given): “inactive”.
As for `CCCCOCCOCCOCc1cc2c(cc1CCC)OCO2`, the Potency entry was “inactive”.
Same read-out and setting: next, `Cc1ccc(C#N)cc1`: “inactive”; `CCCN(CCC)CCc1cccc2c1CC(=O)N2`: “inactive”.
On the same count and under the same terms, as for `COc1ccc(CCN(C)CCCC(C#N)(c2cc(OC)c(OC)c(OC)c2)C(C)C)cc1OC` (stereo not given), the figure is 21.3 µM (active); as for `CCCCCCCCCCCC`, “inactive”; as for `CC(C)(O)C#CC(C)(C)O`, “inactive”.
As to `CC(C)(C)c1nnc(NS(=O)(=O)c2ccccc2)s1`, the Potency result is “inactive”.
For `CCOc1ccc(C(=O)OCCN(CC)CC)cc1`, the Potency result was “inactive”.
Take `O=S(O)CO`: the Potency entry was “inactive”.
With `C[C@H]1C[C@@H](O)CC(C)(C)C1`, the Potency entry is “inactive”.
The same measure, in the same setting: as for `COC(=O)[C@@H](N)Cc1ccc(O)c(O)c1`, the entry is “inactive”.
The same measure, in the same setting: as for `CC(=O)OCC(=O)[C@@]1(O)CCC2C3CCC4=CC(=O)CC[C@]4(C)C3[C@@H](O)C[C@@]21C` (stereo not given in full), the entry is “inactive”.
Still for that read-out and setting: next, `NS(=O)(=O)c1cc2c(cc1Cl)NC(C1CC3C=CC1C3)NS2(=O)=O` (stereo not given): “inactive”.
For the molecule `O=C(CCCN1CCC(O)(c2cccc(C(F)(F)F)c2)CC1)c1ccc(F)cc1`, the Potency is 16.9 µM (active).
As to `Nc1c2c(nc3ccccc13)CCCC2O` (stereo not given), the Potency result was “inactive”.
Consider `CC(=O)N(CC(O)CO)c1c(I)c(C(=O)NCCO)c(I)c(C(=O)NCC(O)CO)c1I` (stereo not given), for which the Potency result is “inactive”.
The same measure, in the same setting: as for `ClC(Cl)(Br)Br`, the entry is “inactive”.
As to `Nc1ccccc1S(=O)(=O)O`, the Potency result was “inactive”.
Consider `N=C(N)c1ccc2cc(OC(=O)c3ccc(N=C(N)N)cc3)ccc2c1`, for which the Potency result was “inactive”.
Regarding `CC/C=C\CCOC(C)=O`, the Potency entry is “inactive”.
Still for that read-out and setting: as for `CC(C)NCC(O)c1ccc(NS(C)(=O)=O)cc1` (stereo not given), the entry is “inactive”; as for `c1ccc(CC2=NCCN2)cc1`, “inactive”.
Still for that read-out and setting: as for `COC(=O)CC(C)=O`, the entry is “inactive”; as for `O=C1OC(=O)C2CCCCC12` (stereo not given), “inactive”.
With `CCCCCCCCCCCCCC=O`, the activity change, negative = cytotoxicity is 6.14% [at 6.97 µM].
On to `CCCCC/C=C\CCC=O`, for which the Potency entry was “inactive”.
`COc1cc(C(=O)N2CCCCCCC2)cc(OC)c1OC`: the Potency entry was “inactive”.
The same measure, in the same setting: next, `CCCCNC(=O)NCCCC`: “inactive”; `CN(C)CCCN1c2ccccc2CCc2ccc(Cl)cc21`: 38.9 µM (active) and 21.3 µM (active); `c1ccc([C@H]2CN3CCSC3=N2)cc1`: “inactive”.
Consider `O=C(O)COc1nn(Cc2ccccc2)c2ccccc12`, for which the Potency result is “inactive”.
In the case of `CC[N+](C)(C)c1cccc(O)c1`, the Potency result is “inactive”.
Regarding `NC(=O)Nc1ccccc1`, the Potency entry is “inactive”.
The same measure, in the same setting: next, `CC(C)(C)NCCNC(C)(C)C`: “inactive”.

These data come from PubChem BioAssay (Tox21).
